This passage reports Potency results from PubChem BioAssay AID493185 (National Center for Advancing Translational Sciences (NCATS), 2011).

Each structure is given as a SMILES string. Active and inactive are the calls of the source. A call without a number means that no potency is given here. The call rests on the fitted dose curve; in most records, active means well fitted activation curve with a large enough effect; inconclusive means small, poorly fitted or top-dose-only effect; inactive means no such curve, though single readings can be large or run the other way.

The assay is described as follows: Counterscreen for Identifying a Potential Treatment of Ataxia-Telangiectasia: Hit Validation. The following applies: cell-free AlphaLISA/AlphaScreen artifact counterscreen, PBS only, no cells; series mostly up to 76.9 µM. The text has this:
NIH Chemical Genomics Center [NCGC]
NIH Molecular Libraries Probe Centers Network [MLPCN]
Assay Submitter (PI): Wei Zheng and Yosef Shiloh
Ataxia-telangiectasia (A-T) is a devastating and progressive disease for which, there is no cure. Although A-T is a multisystem disease, it is stereotyped characterized by its neurological symptoms such as truncal ataxia, due to cerebellar cortical degeneration of the Purkinje and granule cells. Other symptoms of A-T are telangiectasias (dilated blood vessels), primary immunodeficiency, marked sensitivity to ionizing radiation (IR), chromosomal instability and predisposition to cancer.
The underlying genetic cause of A-T is null mutations in the ATM (A-T mutated) gene. ATM is a nuclear serine/threonine kinase that functions as a master regulator of the cellular responses to double strand breaks (DSBs) in the DNA. Upon activation by DSBs, ATM phosphorylates a plethora of downstream targets, including KAP-1 on […]. KAP-1 phosphorylation occurs shortly in response to DSBs and mediates global chromatin relaxation, which facilitates DSB repair. To screen for small molecules that will compensate for the loss of ATM in cells derived from A-T patients, we monitored KAP-1 phosphorylation as a readout for ATM-like activity using an AlphaLISA assay.
3. Library compounds, 23 nl, 76.7 - 0.61uM dilution series final concentration
4. Incubation, 60 min, 37C, 5% CO2, 95% humidity
6. Incubation, 30 min, 37C, 5% CO2, 95% humidity
7. Reagent, 1 ul, Premixed detection reagents and lysis buffer
8. Reagent, 1 ul, 0.6% Antifoam A
9. Incubation, 6 hr, 25C, 95% humidity
10. Readout, EnVision, EnVision plate reader. AlphaScreen 1536-well protocol
PBS was dispensed into medium-binding white solid-bottom tissue culture treated Kalypsys plates with a Multidrop dispenser. Detection reagent and lysis buffer was 3.75nM Rab-a-pKAP1 antibody bound to 75 ng/ul AlphaScreen SA donor bead, 3.75 nM Biot-M-a-KAP1 antibody bound to AlphaLISA protein A acceptor bead, 0.5x protease inhibitor cocktail and 0.25x PerkinElmer lysis buffer. EnVision protocol for 1536-well AlphaScreen read (30ms excitation, 100ms read), about 10 min/plate. This assay is similar to the primary screen but is without cells. It aims to identify artifacts of the assay platform and unspecific hits.
In general terms: A counterscreen serves to expose hits that act by an unwanted route or on another target.
As for `Cc1ccc(C(=O)Nc2sc3c(c2C(=O)O)CCCCC3)o1`, the Potency entry was “inactive”.
Take `Cn1c(=O)oc2cc(S(=O)(=O)N3CCc4ccccc43)ccc21`: the Potency entry is “inactive”.
Consider `CC(C)(CN1CCN(c2ccccc2)CC1)NS(=O)(=O)c1ccccc1`, for which the Potency result is “inactive”.
The result for `COC(=O)CCc1c(C)c(C(=O)c2cc(OC)c(OC)c(OC)c2)c2ccccn12` reads “inactive”; that for `O=C(NC12CC3CC(CC(C3)C1)C2)c1cccc(OC(F)F)c1`, “inactive”; that for `COc1cc(CCC(=O)OCC(=O)N2CCc3ccccc32)cc(OC)c1OC`, “inactive”.
As for `CC(C)CNS(=O)(=O)c1cc(C(=O)O)c(Cl)cc1Cl`, the Potency result is “inactive”.
Take `CCOc1cccc(-c2nnc(SCC(=O)Nc3cc(C)ccc3OC)n2N)c1`: the Potency entry was “inactive”.
Regarding `N#C/C(=C/c1ccc(F)cc1)C(N)=S`, the Potency result is “inactive”.
In the case of `O=C1NC(NS(=O)(=O)c2ccc(Cl)cc2)(C(F)(F)F)C(=O)N1CCc1ccccc1` (stereo not given), the Potency result is “inactive”.
As for `CCc1ccc(NC(=O)CNCc2ccc(OC)c(OC)c2)cc1`, the Potency entry is “inactive”.
Consider `Clc1cccc(Cl)c1CSc1nnc(-c2ccncc2)s1`, for which the Potency entry was “inactive”.
With `CN(C)c1cc(Nc2ccc(O)cc2)c([N+](=O)[O-])c2nonc12`, the Potency entry was “inactive”.
For the molecule `CCC[C@H]1CCCC/C=C\CCCC(=O)OCCN1C(=O)OC(C)(C)C`, the Potency result was “inactive”.
On to `CCOc1cc(/C=C/c2nc3ccccc3c(=O)[nH]2)ccc1O`, for which the Potency entry is “inactive”.
The result for `CC1Cc2ccccc2N1C(=O)CSc1nnnn1-c1ccc2c(c1)OCCO2` (stereo not given) reads “inactive”; that for `COc1cccc(OCCc2c(C)n[nH]c2C)c1`, “inactive”; that for `CCC(C)Nc1nc(N)c([N+](=O)[O-])c(NCCO)n1` (stereo not given), “inactive”.
For the molecule `CCOc1cccc(C(=O)Nc2ccccc2N2CCN(C(=O)C(C)C)CC2)c1`, the Potency result was “inactive”.
Take `COC(=O)Cn1ccc2cc(S(=O)(=O)N3CCCCC3)ccc21`: the Potency entry is “inactive”.
The result for `O=C(C[n+]1ccc2c(c1)nnn2-c1ccccc1)c1ccc(Cl)cc1` reads “inactive”; that for `COC(=O)N/N=C/c1ccccc1OCCOc1ccc(OC)cc1`, “inactive”.
For `CC1CCCC(C)N1CCCNC(=O)Cn1ncc2c3ccccc3n(C)c2c1=O` (stereo not given), the Potency entry is “inactive”.
Turning to `COc1ccccc1C(=O)NC(=O)Nc1cccc(Cl)c1`, the Potency result was “inactive”.
In the case of `NC(=O)C1CCN(Cc2nc3cc(C(F)(F)F)ccc3c(=O)[nH]2)CC1`, the Potency result is “inactive”.
On to `COc1ccccc1Nc1nc(NCCCN(C)C)nc(N)c1[N+](=O)[O-]`, for which the Potency entry is “inactive”.
The result for `Cc1ccc(NC(=O)NC(=O)N(C(C)C)S(C)(=O)=O)nc1` reads “inactive”; that for `Cc1ccc(C)c(-n2c(SCC(=O)NC(C(=O)O)C(C)C)nnc2-c2cccc(Cl)c2)c1` (stereo not given), “inactive”; that for `O=c1c(-c2ccc(Cl)cc2)c[nH]n1-c1ccccc1`, “inactive”.
The result for `Cn1cc(/C=N/NC(N)=S)c2ccccc21` reads “inactive”.
`O=c1c2cc(Br)ccc2nc(-c2ccccc2)n1O`: the Potency result is “inactive”.
Regarding `O=C1C(Cl)=C(Nc2ccc3cn[nH]c3c2)C(=O)c2ccccc21`, the Potency entry is “inactive”.
Turning to `CCS(=O)(=O)N1Cc2ccccc2CC1C(=O)Nc1cccc(OC)c1` (stereo not given), the Potency result is “inactive”.
With `CCOc1ccc(NC2=CC(=O)CCC2)cc1`, the Potency result is “inactive”.
The result for `O=C(NCCCN1CCOCC1)c1ccc2c(c1)N(Cc1cccc(F)c1)C(=O)c1ccccc1S2` reads “inactive”; that for `CCOC(=O)c1[nH]c(COC(=O)c2ccccc2NC(=O)c2ccco2)c(C(=O)OCC)c1C`, “inactive”; that for `Cc1ccc(C2(C)NC(=O)N(CC(=O)Nc3ccccc3N3CCCC3)C2=O)cc1` (stereo not given), “inactive”.
Regarding `N=c1ccn(Cc2ccc([N+](=O)[O-])cc2)cc1`, the Potency entry is “inactive”.
With `O=C(CNCc1cccs1)Nc1cc(S(=O)(=O)N2CCCC2)ccc1Cl`, the Potency result was “inactive”.
Take `CCOC(=O)c1ccc(-n2c(C)nc3ccc(Br)cc3c2=O)cc1`: the Potency entry was “inactive”.
